From PubChem BioAssay (NCI) come the findings set out here.

Test systems include NCI-H23 lung; NCI-H226 lung; NCI-H322M lung; HOP-62 NSCLC; HOP-92 NSCLC; NCI-H522 lung; A549/ATCC NSCLC; 786-0 renal; COLO 205 colon; DU-145 prostate; K-562 leukemia; MALME-3M melanoma; MDA-MB-231 breast; RXF 393 renal; SF-268 CNS; SF-295 CNS; SF-539 CNS; UACC-257 melanoma; M14 melanoma.
Assay in all cases: NCI-60 one-dose screen, 48 h (100 = growth as untreated, 0 = no growth, -100 = all killed)
What all share (settings): 10 µM unless noted

SMILES strings stand for the structures. The panel holds about 83,000 compounds, 20% with a hit somewhere; the sample as a whole holds those more often.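 Testing used 96-well plates and a 48-hour single-concentration exposure. Example: -40 means 40% of the starting cells died.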 A number with no mark means an inactive call. Active and inactive are the calls of the source. How the source made its calls: active means growth percent below 10; inactive means the rest.

Take `CN(C)CCCn1c2c(c3cc(-c4ccco4)ccc3c1=O)C(=O)c1ccccc1-2`: the growth with NCI-H23 lung is 71.8%; with NCI-H226 lung it was 77.2%; in the test with NCI-H322M lung, 81.3%; with HOP-62 NSCLC, 59.2%; in the test with HOP-92 NSCLC it was 71.6%; in the test with NCI-H522 lung, 59.9%. In addition, the growth in the test with A549/ATCC NSCLC was 67.7%; in the test on 786-0 renal, 69.2%; in the test with COLO 205 colon, 52.9%; with DU-145 prostate, 66.8%; in the test with K-562 leukemia it was -75.1% (active); in the test with MALME-3M melanoma, 113%. In addition, the growth is 53.3% with MDA-MB-231 breast; 75.5% with RXF 393 renal; 72.3% with SF-268 CNS; 82.6% with SF-295 CNS; 63.9% in the test with SF-539 CNS; 102% in the test on UACC-257 melanoma. The growth in the test on M14 melanoma is 81.2%.
As for `NCCCn1c2c(c3cc(-c4ccn[nH]4)ccc3c1=O)C(=O)c1ccccc1-2`, the growth was 57.6% in the test with NCI-H23 lung; 56.9% with NCI-H226 lung; 67.8% in the test on NCI-H322M lung; 42.4% in the test with HOP-62 NSCLC; 79.2% in the test on HOP-92 NSCLC; 30.6% in the test on NCI-H522 lung. Moreover, the growth with A549/ATCC NSCLC was 28.4%; in the test with 786-0 renal, 41%; in the test with COLO 205 colon it was 43.8%; in the test with DU-145 prostate, 33.8%; in the test on K-562 leukemia, 6.99% (active); in the test with MALME-3M melanoma, 75.2%. Besides, the growth was 68.1% in the test with MDA-MB-231 breast; 79.5% with RXF 393 renal; 52.8% in the test with SF-268 CNS; 61.7% in the test on SF-295 CNS; 75.2% with SF-539 CNS; 102% with UACC-257 melanoma. In addition, the growth in the test on M14 melanoma was 74.8%.
Take `N#Cc1nc(-c2ccccc2)oc1S(=O)(=O)NCC(c1ccc(Cl)cc1)N1CCCCC1` (stereo not drawn): the growth with NCI-H23 lung is 78.5%; with NCI-H226 lung, 117%; with NCI-H322M lung, 85.3%; in the test on HOP-62 NSCLC, 96.3%; in the test on HOP-92 NSCLC, 79.4%; in the test with NCI-H522 lung, -18.3% (active). Further, the growth in the test on A549/ATCC NSCLC was 89.2%; in the test with 786-0 renal, 87.1%; in the test on COLO 205 colon, 79.3%; in the test with DU-145 prostate it was 84.4%; in the test on K-562 leukemia, 8.67% (active); in the test on MALME-3M melanoma, 96.8%. Also, the growth in the test on MDA-MB-231 breast was 89.3%; with RXF 393 renal it was 101%; in the test on SF-268 CNS, 78%; in the test on SF-295 CNS it was 102%; with SF-539 CNS it was 87.5%; in the test on UACC-257 melanoma it was 88.1%. Besides, the growth with M14 melanoma is 76.4%.
On to `COC(=O)c1nc(-c2ccccc2)oc1S(=O)(=O)n1nc(C)cc1N`, for which the growth in the test on NCI-H23 lung was 92.1%; in the test on NCI-H226 lung it was 110%; in the test on NCI-H322M lung, 91.8%; in the test on HOP-62 NSCLC it was 97%; with HOP-92 NSCLC, 49.5%; in the test with NCI-H522 lung, -25.8% (active). In addition, the growth in the test on A549/ATCC NSCLC was 94.9%; in the test on 786-0 renal, 80.6%; in the test with COLO 205 colon, -63.9% (active); in the test on DU-145 prostate, 92.5%; with K-562 leukemia, 3.02% (active); with MALME-3M melanoma, -37.1% (active). Further, the growth is 92.7% with MDA-MB-231 breast; 104% in the test with RXF 393 renal; 83.2% in the test on SF-268 CNS; 95.4% in the test on SF-295 CNS; 76.1% in the test on SF-539 CNS; 83.3% with UACC-257 melanoma. Also, the growth with M14 melanoma is 67.1%.
As for `Cc1ccc(C2CC(c3ccc(Nc4nc(NCCO)nc(NCCO)n4)cc3)=NN2c2ccc(Cl)cc2)cc1` (stereo not drawn), the growth with NCI-H23 lung was 71.8%; in the test on NCI-H226 lung it was 101%; in the test with NCI-H322M lung it was 51.3%; in the test on HOP-62 NSCLC, 67.6%; in the test on HOP-92 NSCLC it was 88.6%; in the test on NCI-H522 lung it was 67%. Besides, the growth with A549/ATCC NSCLC was 48.1%; with 786-0 renal it was 23.7%; in the test on COLO 205 colon, 70.3%; with DU-145 prostate, 62.6%; in the test on K-562 leukemia it was 14.9%; in the test with MALME-3M melanoma it was 67.3%. For the same compound, the growth was 66.9% with MDA-MB-231 breast; -12.6% (active) with RXF 393 renal; 56.8% in the test with SF-268 CNS; 30.3% in the test on SF-295 CNS; 39% in the test on SF-539 CNS; 75.1% with UACC-257 melanoma. For the same compound, the growth with M14 melanoma was 61.4%.
Take `CCCNc1nc(C)[nH]c(=O)c1S`: the growth is 102% in the test on NCI-H23 lung; 122% in the test with NCI-H226 lung; 85.3% in the test on NCI-H322M lung; 119% in the test on HOP-62 NSCLC; -2.9% (active) in the test on HOP-92 NSCLC; 91% in the test on NCI-H522 lung. Moreover, the growth was 110% in the test with A549/ATCC NSCLC; 110% in the test on 786-0 renal; 115% in the test with COLO 205 colon; 91.3% with DU-145 prostate; 95% with K-562 leukemia; 112% with MALME-3M melanoma. In addition, the growth with MDA-MB-231 breast was 103%; in the test on RXF 393 renal, 118%; with SF-268 CNS, 101%; in the test with SF-295 CNS, 119%; with SF-539 CNS, 115%; with UACC-257 melanoma it was 108%. Besides, in the test with M14 melanoma, the growth was 109%.
For the compound `O=C(Nc1ccc2ncnc(Nc3ccc(F)c(Cl)c3)c2c1)c1ccccc1`, the growth was 74.6% in the test with NCI-H23 lung; 72.2% with NCI-H226 lung; 27.2% with NCI-H322M lung; 72.3% with HOP-62 NSCLC; 97.2% in the test on HOP-92 NSCLC; 55.6% in the test with NCI-H522 lung. In addition, the growth with A549/ATCC NSCLC is 50.4%; in the test with 786-0 renal, 47.7%; with COLO 205 colon it was 97.3%; with DU-145 prostate it was 36.1%; in the test with K-562 leukemia, 69.4%; in the test with MALME-3M melanoma it was 90.4%. The growth is 79.8% in the test with MDA-MB-231 breast; 73.1% in the test with RXF 393 renal; 67.1% with SF-268 CNS; 82% in the test with SF-295 CNS; 78.6% with SF-539 CNS; 96.8% in the test on UACC-257 melanoma. The growth in the test with M14 melanoma was 90.1%.
